# In the supplement of paper PMC12350171:
# Where a name gives a salt, the structure may show the parent alone. Values without a mark were called inactive.
# Experiments:
# Conditions in all cases: 20 µM
# [1] = test system: Haemophilus parainfluenzae; assay: growth AUC normalised to DMSO control (fraction of control); higher = less growth inhibition, active = hit call of the paper
# Outline: (§1)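 Hemin and NAD were added to the medium for Haemophilus parainfluenzae. All pathogens, after two anaerobic passages, were inoculated at a starting OD578 of 0.01 into pre-reduced mGAM plates with 20 μM compound and 1% DMSO under breathable seals, and OD578 was read hourly for 24 h in three biological replicates. AUC of each growth curve was obtained with the trapezoidal rule up to the exponential-to-stationary transition and normalised to DMSO controls from the same plate.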
# [2] = test system: Salmonella enterica typhimurium; assay: as above
# Outline: as §1
# Shigella flexneri = assay: as above
# Outline: as §1
# Vibrio cholerae = assay: as above
# Outline: as §1
# [3] = test system: Yersinia pseudotuberculosis; assay: as above
# Outline: as §1
# P. vulgatus RND KO = assay: growth AUC normalised to DMSO control (median) (fraction of control); higher = less growth inhibition, active = hit call of the paper
# Outline: (§2)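 After two overnight anaerobic passages, strains were inoculated at OD578 0.01 into mGAM in 96-well plates containing approved-drug library compounds at 20 μM and 1% DMSO. Growth was followed by reading OD578 hourly for 24 h within an anaerobic incubator. Area under the curve, taken by the trapezoidal rule up to the start of stationary phase, was normalised to same-plate vehicle wells, and the median of three biological replicates is listed.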
# P. vulgatus WT = assay: as above
# Outline: as §2
# [4] = test system: S. enterica typhimurium WT; assay: as above
# Outline: as §2
# [5] = test system: S. enterica typhimurium tolC KO; assay: as above
# Outline: as §2
# 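Wherever growth AUC normalised to DMSO control (median) is given: active when median AUC fell below 0.1.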
Structure (SMILES),growth AUC normalised to DMSO control [1],growth AUC normalised to DMSO control [2],growth AUC normalised to DMSO control (Shigella flexneri),growth AUC normalised to DMSO control (Vibrio cholerae),growth AUC normalised to DMSO control [3],growth AUC normalised to DMSO control (P. vulgatus RND KO),growth AUC normalised to DMSO control (P. vulgatus WT),growth AUC normalised to DMSO control [4],growth AUC normalised to DMSO control [5]
C#CCN(C)[C@H](C)Cc1ccccc1 [Selegiline hydrochloride],0.985,1.02,1.05,1.01,1.03,1.03,1.05,1,1.01
C[C@]12CCC(=O)C=C1CC[C@@H]1[C@@H]2C(=O)C[C@]2(C)C(=O)CC[C@@H]12 [Adrenosterone],1.01,0.996,1.01,1,0.993,0.986,1.02,1.01,0.992
CN1C[C@H](C(=O)N[C@]2(C)O[C@@]3(O)[C@@H]4CCCN4C(=O)[C@H](Cc4ccccc4)N3C2=O)C[C@@H]2c3cccc4[nH]cc(c34)C[C@H]21 [Dihydroergotamine tartrate],1.04,0.978,0.994,1.02,1.01,0.989,0.996,1,0.984
CN1C(=O)CCS(=O)(=O)C1c1ccc(Cl)cc1 (configuration not stated) [Chlormezanone],1.02,1,0.992,1.01,0.995,1.03,1.02,1,1
Fc1ccc(C(OCCN2CCN(CCCc3ccccc3)CC2)c2ccc(F)cc2)cc1,0.991,1,0.998,0.944,0.995,0.994,0.966,0.999,0.914
CC(C)C[C@H]1C(=O)N2CCC[C@H]2[C@]2(O)O[C@](NC(=O)[C@@H]3C=C4c5cccc6[nH]c(Br)c(c56)C[C@H]4N(C)C3)(C(C)C)C(=O)N12 [Bromocryptine mesylate],1,1,0.996,0.996,1.03,1.01,1.03,1.02,0.994
CCCC(C)C1(CC)C(=O)NC(=O)NC1=O (configuration not stated) [Pentobarbital],1.02,1.01,1.05,0.999,0.986,1.05,1.06,1.01,0.999
CN(C)[C@@H]1C(=O)C(C(N)=O)=C(O)[C@@]2(O)C(=O)C3=C(O)c4c(O)ccc(Cl)c4[C@@](C)(O)[C@H]3C[C@@H]12 [Chlortetracycline hydrochloride],0.0445 (active),0.00172 (active),0.0163 (active),0.0321 (active),0.0311 (active),0.0183 (active),0.0152 (active),0.00367 (active),0.00506 (active)
CC(CCc1ccccc1)NC(C)C(O)c1ccc(O)cc1 (configuration not stated) [Nylidrin],0.988,0.987,0.994,0.983,0.993,1,0.998,1,0.991
C[C@H](N)[C@H](O)c1ccc(O)c(O)c1 [Levonordefrin],1.04,1.01,1,1,1.03,1.01,1.03,0.99,1
CCOC(=O)c1cncn1[C@H](C)c1ccccc1 [Etomidate],1.02,1.01,1,1.03,0.984,1.07,1.1,1,0.978
C1CCc2nnnn2CC1 [Pentylenetetrazole],1.01,0.978,1.01,1.04,0.976,1.03,1.06,1,0.986
C[C@]12CCC(=O)C(O)=C1CC[C@@H]1[C@@H]2CC[C@]2(C)C(=O)CC[C@@H]12 [Formestane],1.01,1.03,1,1.01,0.997,0.976,0.982,0.997,0.927
N[C@@H]1C[C@H]1c1ccccc1 [Tranylcypromine hydrochloride],1.04,0.999,1,1.01,0.959,1.01,1.05,1.01,1
COc1ccc(OC)c(C(O)C(C)N)c1 (configuration not stated) [Methoxamine hydrochloride],1,1.01,0.984,1.01,0.991,0.987,0.0385 (active),1.01,0.999
C[C@]12Cc3c[nH]nc3C[C@@H]1CC[C@@H]1[C@@H]2CC[C@@]2(C)[C@H]1CC[C@]2(C)O [Stanozolol],0.949,1.01,0.987,0.998,1,0.959,0.966,1.02,0.966
CN(C)[C@@H]1C(=O)C(C(N)=O)=C(O)[C@@]2(O)C(=O)C3=C(O)c4c(O)cccc4[C@@](C)(O)[C@H]3[C@H](O)[C@@H]12 [Oxytetracycline dihydrate],0.0523 (active),0.00147 (active),0.015 (active),0.0278 (active),0.0752 (active),0.00913 (active),0.0112 (active),0.0149 (active),0.00753 (active)
NCCCNCCSP(=O)(O)O [Amifostine],1.02,1.02,0.99,1.01,0.992,1.02,1.07,1.02,1.01
COc1ccc(Cc2nccc3cc(OC)c(OC)cc23)cc1OC [Papaverine hydrochloride],0.976,1,0.971,0.944,0.997,0.997,1.01,1.01,0.976
C#C[C@]1(O)CC[C@H]2[C@@H]3CCC4=CC(=O)CCC4=C3C=C[C@@]21CC [Gestrinone],1.03,0.989,1.03,1.01,1.01,1.01,1.07,1.01,0.986
S=C(NC1CCCCC1)N1CCC(c2cnc[nH]2)CC1 [Thioperamide maleate],0.976,0.98,0.957,0.97,0.991,1,1.01,0.997,0.996
CC(C)(C)NCC(O)c1ccccc1Cl (configuration not stated) [Tulobuterol hydrochloride],1,1,1.01,1.03,0.893,0.991,1.01,0.99,1.01
CC(Cc1ccc(O)cc1)NCC(O)c1cc(O)cc(O)c1 (configuration not stated) [Fenoterol hydrobromide],0.991,1.01,0.962,1.01,0.998,1.03,1.03,1.01,1
CN1CCN(C(=O)OC2c3nccnc3C(=O)N2c2ccc(Cl)cn2)CC1 (configuration not stated) [Zopiclone],1.01,0.996,1,0.998,0.996,0.999,1.01,0.994,0.999
Clc1ccc(C(OCCN2CCCCC2)c2ccccc2)cc1 (configuration not stated) [Cloperastine hydrochloride],0.833,0.992,1.03,0.954,1.03,1.01,1,1,0.938
C[C@]12COC(=O)C[C@@H]1CC[C@@H]1[C@@H]2CC[C@@]2(C)[C@H]1CC[C@]2(C)O [Oxandrolone],0.995,1.01,1,1,0.963,1.03,1.05,1.01,0.991
CC[C@@H](CO)NC(=O)[C@@H]1C=C2c3cccc4[nH]cc(c34)C[C@H]2N(C)C1 [Methylergometrine maleate],0.997,0.985,0.966,1.01,0.998,0.975,0.952,0.993,1
CC(C)c1cccc(C(C)C)c1O [Propofol],0.988,1.01,1.01,1.01,0.985,1.05,1.05,1.01,0.993
